This passage reports activity change, negative = inhibition and Potency results from PubChem BioAssay (NCATS).

Each structure is given as a SMILES string. Results filed as inconclusive are left out. Entries that show only a call come without a potency. Unmarked numbers belong to inactive results. The source made the active and inactive calls. Calls follow the shape of the dose curve; as a rule, active = well fitted inhibition curve with a large enough effect; inconclusive = small, poorly fitted or top-dose-only effect; inactive = flat fitted curve, though single readings scatter. *1 amine or outer side, *2 acyl side, *3 side chain or, on linkers, in order; H or OH if unused. Where a SMILES comes first, the peptide text is derived from it. Bridges are numbered along the chain shown (N, C = ends). [ ]: non-standard residue; d: D form. The star is where a group is joined. ξ: configuration not given here. X10 = NC1=NCCC(C(N[*:1])C(=O)[*:2])N1; ΔAla(3-NHCONH2) = NC(=O)NC=C(N)C(=O)O; ξβ3hOrn = NCCCC(N)CC(=O)*; Dap = NC[CH](N)C(=O)O
Potency is read from the fitted curve at half-maximal effect.

The nature of this assay: qHTS to identify inhibitors of the type 1 interferon - major histocompatibility complex class I in skeletal muscle: primary screen against the NCATS Pharmaceutical Collection (AID 1347407).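 Also: luminescence of HiBiT knocked into endogenous HLA-B as interferon-induced MHC class I level.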 The note with it: human skeletal muscle cells, IFN-b-induced MHC-I HiBiT luminescence, 24 h; series mostly up to 45.9 µM. Summed up:
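Compounds […] were added to CRISPR-engineered HLA-B-HiBiT C25cl48 human myoblasts with 4.0 ng/ml IFN-beta. After 24 hrs at 37 C, cells were lysed and HiBiT luminescence measured.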
(In general: In qHTS, concentration-response curves come from the screen itself.)
`NCCCC(N)CC(=O)NCC1NC(=O)C(CO)NC(=O)C(N)CNC(=O)C(C2CCN=C(N)N2)NC(=O)C(=CNC(N)=O)NC1=O` (stereo not drawn) (H-[Dap]S[Dap](ξβ3hOrn)[ΔAla(3-NHCONH2)][X10]; lactam 1-C; configuration not given here): the activity change, negative = inhibition was -9.07% [at 0.727 µM].

Consider `Cn1cc(S(C)=O)c(=O)c2ccc(F)cc21` (centres undefined), for which the Potency result was “inactive”.

With `CCN1CCN(C(=O)N[C@@H](C(=O)N[C@@H]2C(=O)N3[C@@H]2SC(C)(C)[C@H]3C(=O)O)c2ccccc2)C(=O)C1=O`, the Potency result was “inactive”.

As to `CCCCNc1ccc(C(=O)OCCN(CC)CC)cc1`, the Potency result is “inactive”.

For the compound `CCOC(=O)Cn1cccc1-c1nc(-c2ccc(OC)cc2)c(-c2ccc(OC)cc2)s1`, the Potency entry is “inactive”.

On to `NC(=O)NC1N=C([O][Al])NC1=O` (centres undefined), for which the Potency result is “inactive”.

As for `C[N+]1(C)CCC(OC(=O)C(O)(c2ccccc2)C2CCCC2)C1` (centres undefined), the Potency result is “inactive”.

Take `CC(=O)O[C@H]1CC[C@@]2(C)C(=CC[C@@H]3[C@@H]2CC[C@]2(C)C(C(C)=O)=CC[C@@H]32)C1`: the Potency entry was “inactive”.

For `CCOC(=O)C(=O)c1csc(NC=O)n1`, the Potency entry was “inactive”.

Turning to `CN(C)CCN(Cc1ccsc1)c1ccccn1`, the Potency entry is “inactive”.

Take `Cc1ccc2c(Cl)cc(Cl)c(O)c2n1`: the Potency entry was “inactive”.

Consider `CCOC(=O)c1cc(=O)c2c(OCC(COc3cccc4oc(C(=O)OCC)cc(=O)c34)OC(=O)[C@@H](N)CCCCN)cccc2o1`, for which the Potency result is “inactive”.

`CN1CCC(Nc2ncc3ncnc(Nc4ccc(F)c(Cl)c4)c3n2)CC1`: the Potency is 18.7 µM (active).

`CC(=O)[C@H]1CC[C@H]2[C@@H]3C=CC4=CC(=O)CC[C@@]4(C)[C@@H]3CC[C@]12C`: the Potency entry is “inactive”.
